Assay results as given in PubChem BioAssay (NCI).
This is part of a sample that, as a whole, favours compounds with a hit. Of some 79,000 tested, about 15% had one in any assay. Cut-off read from the data, not from the text of the source: active = growth inhibition above about 70%; inactive = the rest.

Legend:
[1] = NCI Yeast Anticancer Drug Screen. Data for the rad50 strain (AID 155);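 note: 0% = growth of vehicle-only cultures of the same strain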; settings: S. cerevisiae rad50 strain growth inhibition, hits give high values; at 50.0 µM unless noted
Method in brief: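 Compounds were tested on a yeast strain with an engineered DNA damage repair alteration; the reported value is growth inhibition normalised to vehicle treatment.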

[2] = NCI Yeast Anticancer Drug Screen. Data for the mec2-1 strain (AID 157); settings: S. cerevisiae mec2-1 strain, hits give high values; at 50.0 µM unless noted
Method in brief: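 mec2-1 yeast strain, carrying an alteration in DNA damage repair or cell cycle control, was exposed to compounds; growth inhibition was measured relative to vehicle-treated controls.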

[3] = NCI Yeast Anticancer Drug Screen. Data for the sgs1 mgt1 strain (AID 161);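 note: 0% = growth of cultures given vehicle only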; settings: S. cerevisiae sgs1 mgt1 strain, hits give high values; at 50.0 µM unless noted
Method in brief: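 Growth of a repair-deficient yeast mutant was monitored after compound treatment and expressed as inhibition relative to vehicle-treated cultures.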

[4] = NCI Yeast Anticancer Drug Screen. Data for the cln2 rad14 strain (AID 165);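 note: 0% = growth equal to vehicle treated cultures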; settings: S. cerevisiae cln2 rad14 strain, hits give high values; at 50.0 µM unless noted
Method in brief: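 Yeast carrying cln2 and rad14 alterations (cell cycle control and DNA damage repair) were exposed to compounds. Growth inhibition was measured against vehicle-treated controls.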

[5] = NCI Yeast Anticancer Drug Screen. Data for the bub3 strain (AID 167); settings: S. cerevisiae bub3 mutant strain, hits give high values; at 50.0 µM unless noted
Method in brief: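 Growth of a checkpoint-deficient yeast mutant is measured after compound exposure. Values represent inhibition relative to vehicle.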

[6] = NCI Yeast Anticancer Drug Screen. Data for the mlh1 rad18 strain (AID 175); settings: S. cerevisiae mlh1 rad18 strain growth inhibition, hits give high values; at 50.0 µM unless noted
Method in brief: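 Growth inhibition of the yeast strain was measured after compound exposure and expressed relative to vehicle-treated controls. The strain carries defined defects in DNA damage repair.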

Measured: growth inhibition

COc1nc2nccnc2c(=O)n1C
inactive: [1] -18.2% | [2] -4.65% | [3] -16.5% | [4] 14.4% | [5] -7.55% | [6] -3.3%

CC(=O)OC(OC(C)=O)c1ccccc1
inactive: [1] 24.2% | [2] 12.2% | [3] -3.4% | [4] 16% | [5] 5% | [6] 11.7%

CC1CN=C(N(C(=O)Nc2ccccc2)C2CCCCC2)S1 (stereo unspecified)
inactive: [1] -43.1% | [2] -8.9% | [3] -60.1% | [4] 5.35% | [5] -4.3% | [6] -20%

O=C(c1ccc([N+](=O)[O-])cc1)N(Cc1ccccc1)Cc1ccccc1 (tested in a mixture with another compound)
inactive: [1] -7% | [2] 15.7% | [3] -12.7% | [4] -10.9% | [5] 26.8% | [6] 9.5%

C[N+]1(CCN[N+]2(C)CCCCC2)CCc2ccccc2C1 (stereo unspecified)
inactive: [1] -5.55% | [2] -14.7% | [3] -44.5% | [4] -20.3% | [5] -39.3% | [6] -3.25%

O=[N+]([O-])c1ccc(N=Cc2ccc(N(CCF)CCF)cc2)cc1
inactive: [1] 6.9% | [2] 15.9% | [3] 16.1% | [4] -60% | [5] -9.2% | [6] 10.9%

Cc1cc(C)c2nccc(NCCCN(C)C)c2c1[N+](=O)[O-]
inactive: [1] 5.65% | [2] 5% | [3] -1.8% | [4] 5.35% | [5] -10.8% | [6] -78.5%

CN(C)CCNC(=O)Nc1cccc2ccccc12
inactive: [1] 16% | [2] 8.35% | [3] -0.8% | [4] 16.6% | [5] -6.5% | [6] 2.25%

O=C(OCc1ccccc1)C1CCN1C(c1ccccc1)c1ccccc1 (stereo unspecified)
inactive: [1] 7.85% | [2] 13.5% | [3] 5.5% | [4] -25.6% | [5] 11.2% | [6] -7.8%

Cc1ccc(C)c(N=Nc2c(C)nc(N)nc2C)c1
inactive: [1] 1.8% | [2] -10.2% | [3] -9.45% | [4] -34.2% | [5] -22.1% | [6] -3.05%

C#CCN(Cc1ccc2nc(-c3ccccc3)c(Cl)nc2c1)c1cc(OC)c(OC)c(OC)c1
inactive: [1] 14.8% | [2] -12.6% | [3] -16.9% | [4] -23.4% | [5] -26.1% | [6] 4.75%

CCCCCCN1COCC(COc2ccc(Cl)cc2)OC1 (stereo unspecified)
inactive: [1] 23.8% | [2] 18.8% | [3] 36.9% | [4] 22.1% | [5] 10.7% | [6] 50.1%

Cc1ccccc1C=NC12CC3CC(CC(C3)C1)C2
inactive: [1] -24.8% | [2] -18.1% | [3] -22.2% | [4] 7.2% | [5] -8.4% | [6] -25.1%

COc1ccc(CCl)cc1OCc1ccccc1
inactive: [1] -33.7% | [2] -17.8% | [3] -16.7% | [4] -24.4% | [5] -14.7% | [6] -21.2%

O=S(=O)(Nc1cccc(O)c1)c1ccccc1
inactive: [1] 6% | [2] -12.1% | [3] 6.8% | [4] 14.7% | [5] 3% | [6] 13.2%

CC(=O)OC(C#N)c1ccco1 (stereo unspecified)
inactive: [1] -11.4% | [2] -49.1% | [3] -25.2% | [4] 5.8% | [5] -38.2% | [6] -7.85%

CCN(CC)CCNC(=O)c1cc(N2CCOCC2)ccn1
inactive: [1] 23.3% | [2] 11.7% | [3] 18.5% | [4] 1.05% | [5] 30.6% | [6] 45.5%

[N-]=[N+]=C(C(=O)CN1CCCC1=O)S(=O)(=O)c1ccccc1
inactive: [1] 10.4% | [2] -6.4% | [3] -6.55% | [4] 9.1% | [5] -2.85% | [6] 16.2%

COc1cc(CCC(NC(C)=O)c2cccc(O)c(=O)c2)cc(OC)c1OC (stereo unspecified)
inactive: [1] -10.2% | [2] -4.6% | [3] 17.2% | [4] -33.5% | [5] -3.35% | [6] 8.1%

CCC1(CC)C(=O)NN(C(=O)c2ccc(Cl)cc2)C1=O
inactive: [1] -4.9% | [2] -22.9% | [3] 28.4% | [4] 7.15% | [5] -5.6% | [6] -37.5%

CC(C)(CO)NCC(C)(C)[N+](=O)[O-]
inactive: [1] 8.5% | [2] 2.25% | [3] 14.6% | [4] -9.2% | [5] 6.95% | [6] 6.7%
